Reference: PubChem BioAssay (NCATS)
Values joined by “and” are separate entries in the source; they are usually repeats but may differ in a detail not shown here. Equal entries are not always repeated. Records with an inconclusive call do not appear. A call without a number means that no potency is given here. Active and inactive are the calls of the source. Unless noted, calls come from the whole dose curve; as a rule, active = well fitted curve in the direction sought with a large enough effect; inconclusive = small, poorly fitted or top-dose-only effect, or another doubt; inactive = no such curve, though single readings can be large; an effect the other way counts as inactive or inconclusive. Bridge positions count the residues as written; N and C are the ends. Square brackets hold non-standard residues; d marks the D form. Peptide text beside a SMILES is read from it. * marks the point of attachment. Octanoyl(6-Me) = CCC(C)CCCCC(=O)*; Dab = NCC[CH](N)C(=O)O

What was measured:
[1] = target: Luciferin 4-monooxygenase (Photinus pyralis) (UniProt P08659); test: Biochemical firefly luciferase enzyme assay for NPC (AID 624030); note: nearly all actives have a fitted effect of over 70% in size; note: potency is the fitted concentration of half-maximal effect
Method in brief: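 Counter-screen for direct inhibition of the luciferase enzyme by approved-drug library compounds, run at 10 nM enzyme in 50 mM Tris acetate (final). Luminescence was read within 5 min of enzyme-buffer addition and normalized to PTC124 versus DMSO (0%).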

[2] = target: Glutathione peroxidase 1 (Homo sapiens) (UniProt P07203); test: Primary qHTS Assay for Inhibitors of Recombinant Selenoprotein Glutathione Peroxidase 1 (GPX1) (AID 1845191); note: nearly all actives have a fitted effect of over 65% in size; note: potency is the fitted concentration of half-maximal effect
Method in brief: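 Recombinant GPX1 (10 nM final) was preincubated with compound for 30 min at room temperature, then reacted with 1 mM GSH, 0.5 mM CHP, 0.5 mM NADPH and 100 nM glutathione reductase; NADPH fluorescence (340/450 nm) was read at 0 and 15 min.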

[3] = target: Phospholipid hydroperoxide glutathione peroxidase GPX4 (Homo sapiens) (UniProt P36969); test: Primary qHTS Assay for Inhibitors of Recombinant Selenoprotein Glutathione Peroxidase 4 (GPX4) (AID 1845192); note: nearly all actives have a fitted effect of over 65% in size; note: potency is the fitted concentration of half-maximal effect
Method in brief: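 GR-coupled readout: 100 nM GR, 1 mM GSH, 0.5 mM NADPH; NADPH fluorescence (ex 340/em 450 nm) read at t=0 and after 15 min RT. GPX4 200 nM, preincubated 30 min with compound; substrate 0.5 mM CHP.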

[4] = qHTS profiling for inhibitors of Plasmodium falciparum proliferation (AID 504749); note: potency is the fitted concentration of half-maximal effect; for all read-outs here: nearly all actives have a fitted effect of over 60% in size; settings: P. falciparum in erythrocytes, SYBR Green DNA, 72 h; for activity, negative = inhibition: at 28.7 µM (top of the series)
Method in brief: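 P. falciparum-infected erythrocytes (0.3% parasitemia, 2.5% hematocrit final) were exposed to compounds for 72 h at 37 C in 5% CO2, then lysed with SYBR Green buffer overnight at room temperature; parasite DNA fluorescence was normalized to artemisinin and DMSO controls.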

[5] = Cell Viability - LYMP2-018 (AID 985);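 note: compound exposure lasted 24 hr at 37 °C; nearly all actives have a fitted effect of over 50% in size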
Method in brief: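 Human lymphoblastoid cells (2500/well) were pre-incubated 5 hr at 37 C, then exposed to compounds for 24 hr at 37 C in complete medium. Viability was read as intracellular ATP by CellTiter-Glo luminescence; AC50 values came from Hill-equation fits.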

[6] = target: Estrogen receptor (Homo sapiens) (UniProt P03372); test: qHTS assay for small molecule agonists of estrogen receptor alpha signaling (AID 588514; calls by dose curve; note: nearly all actives have a fitted effect of over 70% in size)
Method in brief: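 ER-alpha-UAS-bla GripTite HEK 293 cells in medium with 2% charcoal/dextran-treated FBS were treated with compound titrations at 37 C for 18 hrs; beta-lactamase reporter read by CCF4 fluorescence after 2 hrs at RT.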

[7] = target: Glucocorticoid receptor (Homo sapiens) (UniProt P04150); test: qHTS assay for small molecule antagonists of glucocorticoid receptor signaling (AID 588533; active = well fitted inhibition curve with a large enough effect in the signal ratio, with a control signal flat, not every such curve was filed as active; the % refers to the signal ratio;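 note: cells stimulated with 2 nM dexamethasone as agonist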)
Method in brief: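 Antagonist-mode qHTS: compound titrations added to GRE-bla HeLa cells, then dexamethasone 2 nM final; 18 h, 37 C. CCF4 FRET fluorescence normalized to dexamethasone and DMSO; IC50 from Hill fit.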

[8] = qHTS assay for small molecule antagonists of peroxisome proliferator-activated receptor delta signaling (AID 588535; active = well fitted inhibition curve with a large enough effect in the signal ratio, with a control signal flat, not every such curve was filed as active; the % refers to the signal ratio;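 for max response: cells co-treated with a PPAR-delta agonist as stimulator during compound exposure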); settings: HEK293T PPARd-UAS-bla, beta-lactamase FRET ratio, 18 h; 460 nm channel
Method in brief: (§1)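 GeneBLAzer PPAR-delta-UAS-bla HEK293T cells in medium with 2% charcoal/dextran FBS were preincubated 5 hrs at 37 C, then given compounds, incubated 18 hrs at 37 C, and read by CCF4 beta-lactamase fluorescence; IC50 from Hill fits.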

[9] = target: Peroxisome proliferator-activated receptor delta (Homo sapiens) (UniProt Q03181); test: as above
Method in brief: as §1

[10] = target: Peroxisome proliferator-activated receptor gamma (Homo sapiens) (UniProt P37231); test: qHTS assay for small molecule antagonists of peroxisome proliferator-activated receptor gamma signaling (AID 588537; active = well fitted inhibition curve with a large enough effect in the signal ratio, with a control signal flat, not every such curve was filed as active; the % refers to the signal ratio;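 note: reporter cells co-stimulated with 50 nM rosiglitazone agonist during compound treatment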)
Method in brief: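 PPAR-gamma-UAS-bla HEK293 cells (3000/well, 1% charcoal/dextran-stripped FBS) were preincubated 6-6.5 h at 37 C, given titrated compounds, then stimulated with 50 nM rosiglitazone for 16 h. Beta-lactamase activity was read with CCF4 dye; IC50 came from Hill fits.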

[11] = target: Vitamin D3 receptor (Homo sapiens) (UniProt P11473); test: qHTS assay for small molecule antagonists of vitamin D receptor signaling (AID 588541; calls by dose curve;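 note: receptor activated by calcitriol during compound treatment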)
Method in brief: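 VDR-UAS-bla HEK293T cells (2000/well, 2% charcoal-stripped FBS) were treated with titrated compounds plus 1-alpha,25-dihydroxyvitamin D3 (50 nM or 3 nM final) for 16 h at 37 C. CCF4 beta-lactamase fluorescence was read; Hill fits gave IC50.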

[12] = qHTS assay to identify small molecules that stimulate interleukin-8 (IL-8) secretion (AID 651758; active = well fitted activation curve with a large enough effect in the signal ratio; the % refers to the signal ratio)
Method in brief: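 THP-1, 2000 cells/well; cpd 16 h, 37 C; add cryptate + XL665 anti-IL-8 Abs; RT 1-3 h; TR-FRET read.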

[13] = target: Nuclear receptor ROR-gamma (Homo sapiens) (UniProt P51449); test: qHTS assay for small molecule antagonists of the retinoid-related orphan receptor gamma (ROR-gamma) signaling pathway (AID 651802); note: nearly all actives have a fitted effect of over 60% in size
Method in brief: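 CHO cells carrying TET-inducible ROR-gamma and an ROR response element–luciferase reporter were exposed to compound, then induced with doxycycline. After 16hr at 37C, luminescence was read; lower signal indicates antagonism.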

[14] = Cell Viability - N2a (AID 540); settings: N2a mouse neuroblastoma cell viability; activity change, negative = cytotoxicity: at 92.2 µM (top of the series); note: nearly all actives have a fitted effect of over 45% in size
Method in brief: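 Mouse neuroblastoma N2a cells (1500/well) were preincubated 5 hr at 37 °C, then exposed to compounds for 40 hr at 37 °C in complete medium. Viability was read as intracellular ATP by CellTiter-Glo luminescence; AC50 from Hill fits.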

[15] = Cellular Toxicity (caspase-3) HUV-EC-C (AID 656)
Method in brief: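 Read-out: luminescence proportional to caspase 3/7 activity, measured 20 min after adding Caspase-Glo 3/7 reagent. Cells (HUV-EC-C) had received compound for 16 hr at 37°C. Increases relative to DMSO and 100 uM tamoxifen gave concentration-response AC50 values.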

[16] = target: Bile acid receptor (Homo sapiens) (UniProt Q96RI1); test: qHTS assay for small molecule antagonists of farnesoid X receptor signaling (AID 588526; calls by dose curve)
Method in brief: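 Concentration-response titrations were fitted to the Hill equation for half-maximal inhibition and maximal response, with data normalised to 50 uM chenodeoxycholic acid and DMSO control wells. Cells: FXR-UAS-bla HEK293T, dialyzed FBS.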

[17] = qHTS assay for small molecule agonists of the antioxidant response element (ARE) signaling pathway (AID 651741; active = well fitted activation curve with a large enough effect in the signal ratio; the % refers to the signal ratio)
Method in brief: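 ARE-bla HepG2 cells (beta-lactamase reporter under ARE control) were plated at 2,000 cells/well, preincubated 5 h at 37 C/5% CO2, then treated with DMSO-dissolved compounds for 16 h at 37 C; LiveBLAzer B/G FRET substrate added, fluorescence read after 2 h at room temperature.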

[18] = qHTS assay for cell viability of the p53RE-bla HCT-116 cell line (AID 743292); note: nearly all actives have a fitted effect of over 55% in size
Method in brief: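 Intracellular ATP of p53RE-bla HCT-116 cells measured by luciferase luminescence following 16 h compound incubation at 37 C; DMSO-only wells served as vehicle controls.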

[19] = Cellular Toxicity (caspase-3) HepG2 (AID 654);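 note: cells exposed to compound for 16 hours before reading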
Method in brief: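 HepG2 cells (1500/well) in complete medium were treated with compounds for 16 hr at 37 °C. Caspase-3/7 activity was then read as luminescence from peptide-aminoluciferin cleavage. AC50 came from Hill fits, normalized to DMSO and 100 uM tamoxifen.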

Chain of Estrogen receptor (Homo sapiens) (P03372 whole entry, looked up): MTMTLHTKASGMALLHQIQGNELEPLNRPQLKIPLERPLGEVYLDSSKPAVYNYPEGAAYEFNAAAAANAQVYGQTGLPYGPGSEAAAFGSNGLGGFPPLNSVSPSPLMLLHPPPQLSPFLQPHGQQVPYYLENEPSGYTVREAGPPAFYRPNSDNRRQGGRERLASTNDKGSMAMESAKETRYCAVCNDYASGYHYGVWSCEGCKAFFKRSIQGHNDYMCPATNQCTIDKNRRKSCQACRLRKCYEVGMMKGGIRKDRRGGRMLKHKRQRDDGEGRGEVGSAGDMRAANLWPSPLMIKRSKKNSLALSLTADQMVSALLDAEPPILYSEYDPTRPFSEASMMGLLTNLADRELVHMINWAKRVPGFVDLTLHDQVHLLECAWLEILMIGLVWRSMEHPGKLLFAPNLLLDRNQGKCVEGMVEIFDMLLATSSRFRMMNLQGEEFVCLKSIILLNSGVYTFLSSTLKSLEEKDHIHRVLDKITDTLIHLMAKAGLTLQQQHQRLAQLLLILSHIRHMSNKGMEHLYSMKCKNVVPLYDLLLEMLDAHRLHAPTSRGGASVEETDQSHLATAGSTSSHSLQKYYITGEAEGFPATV
Chain of Peroxisome proliferator-activated receptor delta (Homo sapiens) (Q03181 whole entry, looked up): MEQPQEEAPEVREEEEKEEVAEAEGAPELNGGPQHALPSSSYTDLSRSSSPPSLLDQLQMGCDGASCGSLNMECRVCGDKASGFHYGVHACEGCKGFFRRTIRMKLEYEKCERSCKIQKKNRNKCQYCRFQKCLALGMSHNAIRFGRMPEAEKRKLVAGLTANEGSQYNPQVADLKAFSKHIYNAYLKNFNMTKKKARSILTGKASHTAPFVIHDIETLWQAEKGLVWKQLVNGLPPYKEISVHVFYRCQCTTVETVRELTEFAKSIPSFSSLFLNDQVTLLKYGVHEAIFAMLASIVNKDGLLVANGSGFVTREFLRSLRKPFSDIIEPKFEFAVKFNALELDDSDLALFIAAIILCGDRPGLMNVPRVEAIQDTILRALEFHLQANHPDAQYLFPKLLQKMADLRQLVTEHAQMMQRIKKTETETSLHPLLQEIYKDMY
Chain of Phospholipid hydroperoxide glutathione peroxidase GPX4 (Homo sapiens) (P36969 whole entry, looked up): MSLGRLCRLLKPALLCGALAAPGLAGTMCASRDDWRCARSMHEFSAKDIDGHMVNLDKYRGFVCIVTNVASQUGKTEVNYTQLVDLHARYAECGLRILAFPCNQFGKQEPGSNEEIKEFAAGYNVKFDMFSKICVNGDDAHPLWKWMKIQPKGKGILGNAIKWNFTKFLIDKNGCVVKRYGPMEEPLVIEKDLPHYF
Chain of Luciferin 4-monooxygenase (Photinus pyralis) (P08659 whole entry, looked up): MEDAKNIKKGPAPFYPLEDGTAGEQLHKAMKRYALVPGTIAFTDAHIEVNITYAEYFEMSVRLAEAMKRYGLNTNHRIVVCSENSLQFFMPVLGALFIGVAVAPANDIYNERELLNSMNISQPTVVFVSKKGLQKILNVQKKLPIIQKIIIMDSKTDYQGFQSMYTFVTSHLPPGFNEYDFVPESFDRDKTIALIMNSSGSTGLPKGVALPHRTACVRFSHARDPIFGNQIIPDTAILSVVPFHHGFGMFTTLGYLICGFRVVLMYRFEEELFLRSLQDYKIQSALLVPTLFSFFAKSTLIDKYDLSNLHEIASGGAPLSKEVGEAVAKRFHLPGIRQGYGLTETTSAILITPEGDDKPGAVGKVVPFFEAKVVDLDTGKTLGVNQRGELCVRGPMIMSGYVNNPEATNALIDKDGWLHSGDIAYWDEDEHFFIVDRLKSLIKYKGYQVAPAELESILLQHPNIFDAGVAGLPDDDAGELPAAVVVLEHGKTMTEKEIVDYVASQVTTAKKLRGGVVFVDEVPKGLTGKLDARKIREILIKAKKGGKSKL
Chain of Peroxisome proliferator-activated receptor gamma (Homo sapiens) (P37231 whole entry, looked up): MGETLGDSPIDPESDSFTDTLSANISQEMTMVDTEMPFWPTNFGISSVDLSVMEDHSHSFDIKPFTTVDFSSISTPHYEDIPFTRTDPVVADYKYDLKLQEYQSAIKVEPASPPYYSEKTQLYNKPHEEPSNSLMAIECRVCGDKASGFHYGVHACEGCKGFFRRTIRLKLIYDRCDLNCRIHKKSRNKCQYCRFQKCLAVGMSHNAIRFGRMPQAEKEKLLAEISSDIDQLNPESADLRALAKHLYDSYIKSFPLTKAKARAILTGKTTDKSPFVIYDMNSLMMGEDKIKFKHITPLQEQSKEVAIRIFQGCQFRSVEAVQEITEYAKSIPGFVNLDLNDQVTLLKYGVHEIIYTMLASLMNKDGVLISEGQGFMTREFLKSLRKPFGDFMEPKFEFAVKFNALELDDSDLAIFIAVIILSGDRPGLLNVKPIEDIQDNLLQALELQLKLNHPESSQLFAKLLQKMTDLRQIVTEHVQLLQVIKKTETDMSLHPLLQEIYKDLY
Chain of Glucocorticoid receptor (Homo sapiens) (P04150 whole entry, looked up): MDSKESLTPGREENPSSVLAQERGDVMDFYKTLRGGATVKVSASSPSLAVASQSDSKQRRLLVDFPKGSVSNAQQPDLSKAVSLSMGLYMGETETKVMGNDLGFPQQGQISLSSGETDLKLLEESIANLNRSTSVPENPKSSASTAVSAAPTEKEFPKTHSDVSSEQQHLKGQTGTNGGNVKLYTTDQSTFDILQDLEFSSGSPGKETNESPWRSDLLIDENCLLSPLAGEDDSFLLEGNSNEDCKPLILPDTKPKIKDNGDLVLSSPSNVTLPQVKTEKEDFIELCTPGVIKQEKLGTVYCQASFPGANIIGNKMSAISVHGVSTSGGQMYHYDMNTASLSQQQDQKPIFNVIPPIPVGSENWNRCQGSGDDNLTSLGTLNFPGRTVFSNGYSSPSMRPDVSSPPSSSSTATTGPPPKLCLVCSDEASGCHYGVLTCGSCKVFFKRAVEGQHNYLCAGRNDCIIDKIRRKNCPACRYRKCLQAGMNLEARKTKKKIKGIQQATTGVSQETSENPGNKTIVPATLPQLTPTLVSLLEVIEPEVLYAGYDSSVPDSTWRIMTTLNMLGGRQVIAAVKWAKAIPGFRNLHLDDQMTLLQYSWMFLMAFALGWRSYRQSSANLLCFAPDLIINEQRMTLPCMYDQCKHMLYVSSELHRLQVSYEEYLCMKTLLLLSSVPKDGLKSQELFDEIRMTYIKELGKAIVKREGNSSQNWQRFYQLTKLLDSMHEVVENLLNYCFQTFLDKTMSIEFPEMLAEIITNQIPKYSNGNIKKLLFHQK
Chain of Glutathione peroxidase 1 (Homo sapiens) (P07203 whole entry, looked up): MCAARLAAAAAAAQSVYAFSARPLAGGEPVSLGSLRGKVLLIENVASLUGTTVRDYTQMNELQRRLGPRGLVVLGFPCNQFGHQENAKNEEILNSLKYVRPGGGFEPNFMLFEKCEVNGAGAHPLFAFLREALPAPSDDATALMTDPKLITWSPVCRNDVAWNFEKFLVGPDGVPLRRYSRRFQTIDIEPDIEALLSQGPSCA
Chain of Vitamin D3 receptor (Homo sapiens) (P11473 whole entry, looked up): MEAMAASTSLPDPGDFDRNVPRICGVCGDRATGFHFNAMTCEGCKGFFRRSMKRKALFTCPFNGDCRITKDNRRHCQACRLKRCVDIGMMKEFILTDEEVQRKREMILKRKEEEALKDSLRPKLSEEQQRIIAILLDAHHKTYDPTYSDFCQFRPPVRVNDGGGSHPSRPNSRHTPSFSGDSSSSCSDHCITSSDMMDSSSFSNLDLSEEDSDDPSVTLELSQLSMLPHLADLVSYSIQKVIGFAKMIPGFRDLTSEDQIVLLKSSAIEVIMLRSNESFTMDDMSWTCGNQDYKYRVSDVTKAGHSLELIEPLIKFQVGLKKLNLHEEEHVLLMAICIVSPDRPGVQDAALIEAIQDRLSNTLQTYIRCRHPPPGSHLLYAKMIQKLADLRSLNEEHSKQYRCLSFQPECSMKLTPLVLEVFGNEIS
Chain of Nuclear receptor ROR-gamma (Homo sapiens) (P51449 whole entry, looked up): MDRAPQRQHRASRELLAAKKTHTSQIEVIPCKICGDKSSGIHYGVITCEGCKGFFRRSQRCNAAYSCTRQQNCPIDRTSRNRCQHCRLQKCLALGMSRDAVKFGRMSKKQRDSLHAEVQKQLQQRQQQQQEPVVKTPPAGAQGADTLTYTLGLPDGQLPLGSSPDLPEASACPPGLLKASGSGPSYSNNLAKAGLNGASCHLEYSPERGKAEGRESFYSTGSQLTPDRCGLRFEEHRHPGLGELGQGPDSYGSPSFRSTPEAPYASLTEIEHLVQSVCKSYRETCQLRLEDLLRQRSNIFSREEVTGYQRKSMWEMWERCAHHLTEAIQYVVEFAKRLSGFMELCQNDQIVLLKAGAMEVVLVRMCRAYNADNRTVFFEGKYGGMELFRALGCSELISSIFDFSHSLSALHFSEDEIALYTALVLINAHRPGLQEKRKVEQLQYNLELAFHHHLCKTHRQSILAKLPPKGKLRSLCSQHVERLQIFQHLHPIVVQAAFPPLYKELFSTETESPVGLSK
Chain of Bile acid receptor (Homo sapiens) (Q96RI1 whole entry, looked up): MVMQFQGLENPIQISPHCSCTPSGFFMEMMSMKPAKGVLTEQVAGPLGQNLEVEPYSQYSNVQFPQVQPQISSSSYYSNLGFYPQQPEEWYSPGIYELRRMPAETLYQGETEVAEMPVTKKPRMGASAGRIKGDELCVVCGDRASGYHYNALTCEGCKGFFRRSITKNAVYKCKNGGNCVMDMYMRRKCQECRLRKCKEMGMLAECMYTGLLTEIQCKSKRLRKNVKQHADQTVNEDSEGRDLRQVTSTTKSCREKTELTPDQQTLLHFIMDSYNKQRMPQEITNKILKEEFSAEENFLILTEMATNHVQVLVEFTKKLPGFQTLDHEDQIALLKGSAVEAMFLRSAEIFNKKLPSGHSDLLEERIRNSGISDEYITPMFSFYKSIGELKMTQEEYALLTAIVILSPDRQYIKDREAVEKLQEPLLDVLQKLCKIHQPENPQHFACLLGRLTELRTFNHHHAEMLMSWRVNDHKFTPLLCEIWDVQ

CCN1/C(=C/C=C/C=C/c2sc3ccccc3[n+]2CC)Sc2ccccc21
Potency [1]: 32.2 µM (active)
Potency [2]: 1.43 µM (active)
Potency [3]: 7.94 µM (active)
Potency ([4]; parasite line A): 2.82 µM (active)
Potency ([4]; parasite line B): 3.98 µM (active)

COc1cc([C@@H]2c3cc4c(cc3[C@@H](O[C@@H]3O[C@@H]5CO[C@@H](C)O[C@H]5[C@H](O)[C@H]3O)[C@H]3COC(=O)[C@H]23)OCO4)cc(OC)c1OP(=O)(O)O
Potency [1]: inactive
Potency [2]: inactive

COc1cc(/C=C/C(=O)N2CCC=CC2=O)cc(OC)c1OC
Potency [2]: inactive

N[C@@H](C(=O)N[C@@H]1C(=O)N2C(C(=O)O)=C(Cl)CC[C@H]12)c1ccccc1
Potency [2]: inactive
Potency [3]: inactive

CNC(=O)c1ccccc1Nc1nc(Nc2ccc3c(c2OC)CCC[C@H](N2CCN(CCO)CC2)C3)ncc1Cl
Potency [2]: inactive
Potency [3]: inactive

C[N+]1(C)[C@@H]2CC(OC(=O)C(O)(c3cccs3)c3cccs3)C[C@H]1[C@H]1O[C@@H]12 (some centres undefined)
Potency [3]: inactive

Nc1nc(-c2ccc(Cl)c(Cl)c2)c(-c2ccncc2)s1
Potency [2]: inactive

Nc1cccc(-c2csc(NC(=O)CCCCCCC(=O)NO)n2)c1
Potency [2]: inactive

CC(=O)OC1CC(OC2C(O)CC(OC3C(O)CC(OC4CCC5(C)C(CCC6C5CCC5(C)C(C7=CC(=O)OC7)CCC65O)C4)OC3C)OC2C)OC(C)C1O (centres undefined)
Potency [3]: inactive

CCCCCCCCCCCCC[N+](C)(C)Cc1ccccc1
Potency [2]: inactive
Potency [3]: inactive

N=C(N)c1ccc(OCCCOc2ccc(C(=N)N)cc2Br)c(Br)c1
Potency [1]: inactive
Potency [2]: inactive
Potency [3]: inactive

c1ccc2scnc2c1
Potency [5]: inactive
Potency [6]: inactive
Potency [7]: inactive
max response [8]: 3.24%
Potency [9]: inactive
outcome [10]: inactive
outcome [11]: inactive
Potency [12]: inactive
Potency [13]: inactive
Potency [2]: inactive
Potency [3]: inactive

NCCCC(N)C(=O)O (centres undefined)
Potency [1]: inactive
Potency [2]: inactive
Potency [3]: inactive

CCC(C)CCCCC(=O)NC(CCN)C(=O)NC(C(=O)NC(CCN)C(=O)NC1CCNC(=O)C(C(C)O)NC(=O)C(CCN)NC(=O)C(CCN)NC(=O)C(CC(C)C)NC(=O)C(Cc2ccccc2)NC(=O)C(CCN)NC1=O)C(C)O (centres undefined) ({Octanoyl(6-Me)}-[Dab]T[Dab][Dab][Dab]FL[Dab][Dab]T; lactam 4-C; configuration not given here)
Potency [1]: inactive
Potency [2]: inactive
Potency [3]: inactive
activity, negative = inhibition ([4]; parasite line B): 12% (inactive)

CO/N=C(/C(=O)N[C@@H]1C(=O)N2C(C(=O)OC(C)OC(C)=O)=C(COC(N)=O)CS[C@H]12)c1ccco1 (some centres undefined)
Potency [1]: inactive
Potency [2]: 20.2 µM (active)

CC/C=C(\C(=O)N[C@H]1C(=O)N2C(C(=O)OCOC(=O)C(C)(C)C)=C(COC(N)=O)CS[C@H]12)c1csc(N)n1
Potency [1]: inactive
Potency [2]: 6.26 µM (active)

CO/N=C(/C(=O)N[C@@H]1C(=O)N2C(C(=O)O)=CCS[C@H]12)c1csc(N)n1
Potency [1]: inactive
Potency [2]: 10.1 µM (active)
activity, negative = inhibition ([4]; parasite line A): 1.12% (inactive)
activity, negative = inhibition ([4]; parasite line B): 9.16% (inactive)

O=C(O)C[C@@H]1CC[C@H](NC(=O)Cc2cccs2)B(O)O1
Potency [3]: inactive

O=S(=O)(O)c1ccccc1
activity change, negative = cytotoxicity [14]: -0.532% (inactive)
outcome [15]: inactive
outcome [16]: inactive
Potency [7]: inactive
max response [8]: 1.28%
Potency [9]: inactive
outcome [10]: inactive
outcome [11]: inactive
Potency [17]: inactive
Potency [13]: inactive
Potency [18]: inactive
Potency [2]: inactive

Cc1cccc(O)c1
Potency [6]: inactive
Potency [7]: inactive
max response [8]: -22.1% and -37.2%
Potency [9]: inactive
outcome [10]: inactive
Potency [18]: inactive
Potency [2]: inactive
Potency [3]: inactive

CO[C@@H]1[C@@H](OC2OC(C)C(OC3CC(C)(O)C(OC(=O)CC(C)C)C(C)O3)C(N(C)C)C2O)[C@@H](CC=O)C[C@@H](C)C(=O)/C=C\C2O[C@H]2C[C@@H](C)OC(=O)C[C@H]1OC(C)=O (some centres undefined)
Potency [1]: inactive
Potency [2]: inactive
Potency ([4]; parasite line A): 11.2 µM (active)
Potency ([4]; parasite line B): 10 µM (active)

O=C1CCc2ccccc2O1
outcome [19]: inactive
outcome [15]: inactive
Potency [5]: inactive
Potency [7]: inactive
outcome [10]: inactive
Potency [18]: inactive
Potency [2]: inactive
